Bioassay records from PubChem.
D2 ag-1 = agonists of human D2 dopamine receptor (beta-arrestin); activation, % (no concentration beside the values); AID 624465; 360,000 compounds, 0.084% hits; P14416; DiscoveRx PathHunter D2 beta-arrestin, luminescence, 90 min; 100% = 57 uM dopamine signal; in the data active = activation above about 40%; inconclusive = between about 15% and that limit
Target sequence (P14416 whole entry, looked up): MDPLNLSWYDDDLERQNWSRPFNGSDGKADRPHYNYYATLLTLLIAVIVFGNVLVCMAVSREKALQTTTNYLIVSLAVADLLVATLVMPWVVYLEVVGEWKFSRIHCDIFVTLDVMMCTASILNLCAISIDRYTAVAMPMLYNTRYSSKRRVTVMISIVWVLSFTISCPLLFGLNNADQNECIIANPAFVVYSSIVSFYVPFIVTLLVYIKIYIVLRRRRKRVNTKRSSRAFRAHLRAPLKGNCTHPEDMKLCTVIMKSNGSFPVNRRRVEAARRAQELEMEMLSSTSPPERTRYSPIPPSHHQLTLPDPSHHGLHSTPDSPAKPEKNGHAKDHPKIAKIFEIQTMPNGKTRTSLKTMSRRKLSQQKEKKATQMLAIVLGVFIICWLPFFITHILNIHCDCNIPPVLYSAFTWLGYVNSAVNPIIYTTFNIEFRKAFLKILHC
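DiscoveRx PathHunter D2 beta-arrestin cells (2,100/well) attached overnight, then compound-stimulated 90 min at 37 C in HBSS/10 mM HEPES/0.1% Tween-20 buffer; beta-galactosidase complementation read by luminescence after 1 h at ambient temperature. Dopamine 57 uM final (EC100) as control.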
D2 ag-2 = activates the human D2 dopamine receptor | AID 485358 | P14416 | 340,000 compounds, 0.53% hits | HEK293 T-REx D2 cells, calcium flux agonist mode | activation, % at 2 µM;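 active = activation over 3 SD above normal in the single-dose calcium agonist read, cut at about 30% in these data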; note: 0% is about no effect
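Agonism is scored from calcium flux in a force-coupled, inducible HEK293 cell line expressing D2, read kinetically for 180 s after compound addition against dopamine controls.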
D2 antag = D2 dopamine receptor (human) antagonism. P14416. HEK293 TREx D2 cells, calcium flux, dopamine EC80. inhibition, % at 10 µM. 340,000 compounds, 2% hits. AID 485344; in the data active = inhibition above about 30%; inactive = below that, where a call was filed; note: 0% is about no effect
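Tetracycline-induced HEK293 TREx cells expressing D2 receptor forced-coupled to calcium signalling, loaded with no-wash calcium dye. Compounds added and calcium flux read 180 s, then dopamine added at EC80 and read a further 180 s.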
D2 PAM-1 = potentiates the human D2 dopamine receptor allosterically. P14416. AID 624464. potentiation, % (test concentration not listed). 360,000 compounds, 0.23% hits. DiscoveRx D2 beta-arrestin cells, luminescence, 90 min; 100% = 57 uM dopamine signal; in the data active = potentiation above about 50%; inconclusive = mostly about 30% to 49%
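PathHunter beta-arrestin assay in DiscoveRx D2 cells. Compounds were added with an EC20 of dopamine (50 nM final) for 90 min at 37 deg C. Luminescence was read 1 h after detection reagent, with 57 uM dopamine as the EC100 control.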
D2 PAM-2 = positive allosteric modulators of human D2 dopamine receptor | potentiation, % at 10 µM | 340,000 compounds, 0.34% hits | P14416 | HEK293 T-REx D2, calcium flux, EC20 dopamine potentiation;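 active = potentiation over 3 SD above the plate norm, cut at about 30% in these data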; note: 0% is about no effect
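Potentiation of an EC20 dopamine calcium response is measured in a force-coupled, tetracycline-inducible Hek293 Trex D2 line. Compound-only kinetic reads over 180 s flag agonists before dopamine addition.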
* marks the source's active call; other numbers are inactive results; ? = inconclusive; . = no result shown. Hits are enriched below; roughly 2.4% of the tested compounds scored in any of these assays.

SMILES | D2 ag-1 | D2 ag-2 | D2 antag | D2 PAM-1 | D2 PAM-2
CCOc1ccc(CN(CCc2ccc3c(c2)OCO3)Cc2ccc(OC)c(Br)c2)cc1 | . | 25 | . | . | -19
CCN1CCN(c2ccc(N)cc2C)CC1 | -3 | 4 | 13 | -18 | -10
Cc1ccc(NC(=O)Cn2cc(C(=O)c3ccccc3)c3ccccc32)cc1 | . | 0 | . | . | 7
CN1CC(C(=O)c2ccc(F)cc2)C(c2c(F)cccc2Cl)C1 (configuration not stated) | -3 | 0 | 5 | -24 | -12
CCOc1ccc(CN(CCc2ccc3c(c2)OCO3)Cc2cc(OC)ccc2O)cc1 | . | 0 | . | . | -7
CC1=CC(O)C(O)C2(C)C1CC1OC(=O)CC3C(C)C(O)C(=O)C2C13CO (configuration not stated) | -2 | . | . | -18 | .
COc1ccc(CN2CCN(C(=O)COc3ccccc3)CC2)c(OC)c1 | . | -2 | . | . | 6
COc1ccccc1N1CCN(CCc2ccccc2)CC1 | 0 | 1 | 73* | -7 | -32
Clc1ccc2c(c1)C(c1ccccc1Cl)=NCc1nnc(N3CCN(CCSc4ccccc4)CC3)n1-2 | -5 | 0 | -7 | -4 | -6
CCOc1ccc(C2C(C#N)=C(N)Oc3c2c(=O)oc2ccccc32)cc1 (configuration not stated) | -3 | -1 | 31* | -11 | -4
CC(=O)NCCc1c[nH]c2ccccc12 | -4 | 1 | 9 | -18 | -3
Cc1ccc(S(=O)(=O)N(c2cc(Cl)c(O)c(Cl)c2)P(=O)(OC(C)C)OC(C)C)cc1 | 3 | 0 | 5 | -8 | 31*
COC(=O)C(O)(c1ccc(NC(=S)NC(=O)c2ccc(Cl)cc2Cl)c(C)c1)C(F)(F)F (configuration not stated) | -14 | 20 | 5 | -6 | -8
COc1ccccc1N1CCN(Cc2cnc(-c3ccccc3)[nH]2)CC1 | -3 | 0 | 57* | -21 | -13
Cc1nnc(NC(=O)c2cccn(Cc3ccc(Cl)cc3)c2=O)s1 | . | 1 | . | . | -4
N#CC1(c2ccccc2)CCN(C2CC(=O)N(c3ccc(F)cc3)C2=O)CC1 (configuration not stated) | 5 | 1 | -16 | -5 | 31*
COc1cc(/C=C/[N+](=O)[O-])ccc1O | -1 | 2 | -18 | 0 | 5
Clc1ccccc1CNCCc1c[nH]c2ccccc12 | 0 | . | . | -33 | .
Clc1cccc(N2CCNCC2)c1 | -4 | 1 | 35* | -33 | -21
Cc1ccsc1C(=O)C1CCCN(Cc2cnc(N3CCCC3)s2)C1 (configuration not stated) | -1 | 1 | 39* | -5 | -8
O=C(Nc1ccc2c(c1)OCCO2)c1cccn(Cc2cccc([N+](=O)[O-])c2)c1=O | . | 7 | . | . | -7
OCCN1C2CCC1CC(O)(c1ccc(F)cc1)C2 (configuration not stated) | -2 | 1 | 48* | -39 | -19
Cc1[nH]c2ccccc2c1CCCNC1CCCCC1 | -8 | 1 | 39* | -30 | -26
O=c1[nH]c2ccccc2n1CCCN1CCC(n2c(=O)[nH]c3cc(Cl)ccc32)CC1 | . | . | 97* | . | .
Cc1cc(C)c(NC2=NCCCS2)c(C)c1 | 1 | 0 | -21 | -22 | 50*
SMILES | D2 ag-1 | D2 ag-2 | D2 antag | D2 PAM-1 | D2 PAM-2
CN1CCc2cc(O)cc3c2[C@H]1Cc1ccc(O)c(O)c1-3 | 106* | . | . | 101* | .
COC(=O)C1=C(c2ccccc2OCc2ccccc2)C[C@@H]2CC[C@H]1N2C(=O)NC1CCN(Cc2ccccc2)CC1 | 5 | 0 | 59* | -24 | -21
CCC1(c2cccc(O)c2)CCCCN(C)C1 (configuration not stated) | -2 | 1 | 39* | -3 | -9
c1ccc(CCCN2CCN(CCOC(c3ccccc3)c3ccccc3)CC2)cc1 | 3 | . | . | -26 | .
Cc1cc(NCCN)nc2ccccc12 | -6 | 3 | 58* | -20 | -21
Cc1ccc(CNC(=O)CCCn2c(=O)c3sccc3n(CC(=O)Nc3c(C)cccc3C)c2=O)cc1 | . | . | . | . | -3
N#Cc1cc2c(nc1SCC(=O)Nc1ccc(Cl)c(C(F)(F)F)c1)C1CCN2CC1 | . | 1 | . | . | 18
COCCCn1c(N)c(C(=O)OC(C)COC)c2nc3ccccc3nc21 (configuration not stated) | -4 | -1 | 43* | -11 | -2
CC(C)N1CCOC(c2ccc(O)c(O)c2)C1 (configuration not stated) | 83* | . | . | 60* | .
C#CC1(O)CCC2C3CCC4=C/C(=N/OCC(=O)NCC(=O)NC(C(=O)O)C(C)C)CC[C@]4(C)C3CC[C@@]21C (some centres not stated) | 1 | 1 | 60* | -5 | -9
O=[N+]([O-])c1ccc(N2CCNCC2)cc1NCc1ccco1 | -1 | -1 | 61* | -30 | -24
CN1CCN(c2nc(N)c(Br)c(Cl)n2)CC1 | -3 | 1 | 69* | -54 | -17
Cc1ccc2nc(NC(=O)c3cccn(Cc4ccc(Cl)cc4)c3=O)sc2c1 | . | 1 | . | . | 7
CCCCn1nnnc1C(C1CC1)N1CCC(n2c(=O)[nH]c3ccccc32)CC1 (configuration not stated) | 12 | . | . | 2 | .
CN1CCN(c2ncnc(Cl)c2N)CC1 | -4 | 1 | -17 | -12 | -20
Cc1ccc(C)c(-n2c(C)nc3ccccc3c2=O)c1 | -3 | 0 | 0 | -15 | -19
O=C(CCCN1CCC2(CC1)C(=O)NCN2c1ccccc1)c1ccc(F)cc1 | . | 76* | 71* | . | .
CNc1cc(N2CCNCC2)ccc1[N+](=O)[O-] | 0 | 0 | 0 | -5 | -11
CC(C)Cc1nc2cccnc2n1C1CCNCC1 | . | 0 | . | . | 12
N#Cc1cc2c(nc1SCC(=O)Nc1ccc(OC(F)(F)F)cc1)C1CCN2CC1 | . | 0 | . | . | -3
O=c1c2ccccc2nc(-c2ccco2)n1-c1nccs1 | -3 | 1 | 30* | -5 | 0
O=[N+]([O-])c1ccc(NCc2ccccc2)c2nonc12 | 5 | 135* | 44* | 4 | -21
COc1ccc(C2CN(C)CC2C(=O)c2ccc(F)cc2)cc1Cl (configuration not stated) | 0 | 0 | 69* | -13 | -35
Cn1cc(C(=O)OCC(=O)NC2CCCCC2)c2ccccc21 | -6 | 0 | 39* | -1 | 3
Cc1cc(C)cc(NC(=O)CN2C(=O)CN=C(c3ccccc3)c3cc(Cl)ccc32)c1 | . | 0 | . | . | -9
Cc1ccc(-n2c(=O)[nH]c3ccc(Br)cc3c2=O)cc1 | . | 0 | . | . | -5
CCOc1ccc2nc(NC(=O)c3cccn(Cc4ccccc4)c3=O)sc2c1 | . | 1 | . | . | 3
COc1ccccc1N1CCN(Cc2ccc(Br)cc2)CC1 | -3 | 0 | 94* | -66 | -21
CN1CC(C(=O)c2ccc(F)cc2)C(c2ccc(F)cc2)C1 (configuration not stated) | -8 | 1 | 100* | -28 | -46
